RECQ1 helicase – qHTS Assay for Inhibitors of RecQ-Like Dna Helicase 1 (RECQ1); RECQ1 DNA unwinding, red fluorescence kinetic read; Potency, µM (series often up to 57.3 µM), inactives show at the highest dose activity, negative = inhibition, actives largely listed as inhibitors; actives 0.54% (n = 240,000);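 also: plate controls were vehicle for no effect and no enzyme for full effect; nearly all actives have a fitted effect of over 30% in size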
Target sequence (P46063 whole entry, looked up): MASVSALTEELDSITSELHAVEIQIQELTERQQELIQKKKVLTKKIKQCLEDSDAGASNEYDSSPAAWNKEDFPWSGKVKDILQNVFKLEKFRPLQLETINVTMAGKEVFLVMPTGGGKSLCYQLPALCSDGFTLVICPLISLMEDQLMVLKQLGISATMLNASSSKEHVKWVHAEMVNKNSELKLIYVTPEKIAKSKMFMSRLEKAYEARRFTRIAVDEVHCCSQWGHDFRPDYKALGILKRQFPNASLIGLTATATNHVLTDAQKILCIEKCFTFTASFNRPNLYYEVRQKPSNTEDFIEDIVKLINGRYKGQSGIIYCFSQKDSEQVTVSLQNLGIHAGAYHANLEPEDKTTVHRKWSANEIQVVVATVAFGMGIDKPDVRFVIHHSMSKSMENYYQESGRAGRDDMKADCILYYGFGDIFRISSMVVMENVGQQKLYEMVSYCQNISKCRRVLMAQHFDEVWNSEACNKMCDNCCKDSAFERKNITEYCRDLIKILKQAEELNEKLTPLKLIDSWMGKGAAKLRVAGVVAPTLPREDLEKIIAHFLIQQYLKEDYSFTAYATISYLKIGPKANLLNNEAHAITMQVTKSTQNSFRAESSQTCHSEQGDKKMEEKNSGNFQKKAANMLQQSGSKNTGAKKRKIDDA
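RECQ1T1 50 nM; forked duplex (20 bp + 30-nt ss tails) 200 nM, ATP 2 mM final; pH 8.0, 2 mM MgCl2, 2.5 ug/ml poly(dI-dC); 15 min compound preincubation; discontinuous kinetic read over 2 h at RT.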
APEX1 inh – qHTS Assay for Inhibitors of the Human Apurinic/apyrimidinic Endonuclease 1 (APE1); Potency, µM (series often up to 65.8 µM), inactives show at the top dose activity change, negative = inhibition, actives largely listed as inhibitors; AID 2517, 2012; actives 0.35% (n = 350,000); recombinant APE1, TAMRA/BHQ-2 abasic DNA cleavage fluorescence; DNA repair nuclease/redox regulator APEX1 (Homo sapiens), P27695;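 also: plate controls were vehicle for no effect and reference inhibitor for full effect; nearly all actives have a fitted effect of over 55% in size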
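Measures dequenching upon AP-site incision of a 5'-TAMRA/3'-BHQ-2 THF-containing duplex, 50 nM; human APE1 0.75 nM after 15 min room-temperature exposure to compound; kinetic three-point read at one-minute spacing.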
BLM inh – qHTS Assay for Inhibitors of Bloom's syndrome helicase (BLM). actives 0.2% (n = 350,000). recombinant BLM DNA unwinding, fluorescence dequenching. Potency, µM (highest dose often 56.1 µM), for inactives: at the highest dose activity change, negative = inhibition, most hits filed as inhibitors. RecQ-like DNA helicase BLM (Homo sapiens), P54132;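 also: plate controls were vehicle for no effect and no enzyme for full effect; nearly all actives have a fitted effect of over 35% in size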
RGS12 GoLoco inh – qHTS Assay for Inhibitors of RGS12 GoLoco Motif Activity (Red Fluorophore) | AID 880, 2007 | actives 0.44% (n = 230,000) | Guanine nucleotide-binding protein G(i) subunit alpha-1 (Homo sapiens), P63096 | Potency, µM (highest dose often 61.6 µM), without a hit: at the top dose activity, negative = inhibition, actives largely listed as inhibitors | Gai1:RGS12 GoLoco peptide FP, rhodamine, 10 min; active = well fitted inhibition curve with a large enough effect, not every such curve was filed as active; inactive = no such curve, though single readings can be large or run the other way; also: nearly all actives have a fitted effect of over 30% in size
TR SRC2 fluor cs – Total Fluorescence Counterscreen for Inhibitors of the Interaction of Thyroid Hormone Receptor and Steroid Receptor Coregulator 2; TRb/SRC2 Texas Red total fluorescence interference; Potency, µM (doses to about 106 µM), without a hit: at the highest dose fluorescence change, negative = quenching; actives 0.29% (n = 280,000); AID 1479, 2009; active = well fitted curve in either direction with a large enough effect; inconclusive = small, poorly fitted or top-dose-only effect
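Flags fluorescent or light-absorbing compounds by total fluorescence, S + 2P, at 555 nm excitation and 632 nm emission. Mixture: 20 nM Texas Red SRC2 peptide, 0.6 uM human TRb LBD, 1 uM T3, 5% DMSO; compound exposure 5 h at ambient temperature.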
TRb-SRC2 inh – qHTS for Inhibitors of the Interaction of Thyroid Hormone Receptor and Steroid Receptor Coregulator 2. TRbeta-SRC2 peptide binding, fluorescence polarization; receptor liganded with 1 µM T3. Potency, µM (highest dose often 106 µM), for inactives: top-dose activity change, negative = inhibition, usual class: inhibitors. actives 0.065% (n = 280,000). AID 1469, 2008;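 also: plate controls were bound peptide for no effect and peptide without receptor for full effect; nearly all actives have a fitted effect of over 50% in size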
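A fluorescence polarization screen tested compounds at multiple concentrations against complex formation between 0.6 uM TRb ligand-binding domain and 20 nM Texas Red SRC2 peptide, with 1 uM T3 present; readout after 5 hr.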
The depositor's hits bear a star; [ ] = dose if it differs, or a comment. An excerpt weighted towards active compounds, which were near 0.9% of everything screened. Unless noted, calls follow the shape of the dose curve; as a rule, active = well fitted curve in the direction sought with a large enough effect; inconclusive = small, poorly fitted or top-dose-only effect, or another doubt; inactive = no such curve, though single readings can be large; an effect the other way counts as inactive or inconclusive. Unless noted, % is scaled to controls: 0 for no effect and ±100 for the full control effect; potency is read from the fitted curve at half-maximal effect.

N#Cc1c(-c2ccc(OCCOCCOCCNC(=O)CCCC[C@@H]3SC[C@@H]4NC(=O)N[C@@H]43)cc2)no[n+]1[O-] was read as APEX1 inh -5.8%.
`CN1C(=O)N(C)C2=NNC=NC2(O)C1=O` (stereo unspecified) gave RECQ1 helicase -3.4%, APEX1 inh 13.2%, BLM inh 28.2µM*, RGS12 GoLoco inh -1.5%, TR SRC2 fluor cs -1.4% and TRb-SRC2 inh 10.6%.
Screening O=C(NCc1ccccc1Br)c1ccc2c(c1)nc1n2CCOC1 returned BLM inh 0.0%, TR SRC2 fluor cs -1.4% and TRb-SRC2 inh 9.1%.
Screening COc1ccc(/C=N/Nc2nc(-c3cccnc3)nc3ccccc23)cc1OC returned RECQ1 helicase 20µM*, APEX1 inh -5.7%, BLM inh 3.1%, RGS12 GoLoco inh 4.7%, TR SRC2 fluor cs -10.3% and TRb-SRC2 inh -3.0%.
CCOC(=O)C1=C(O)/C(=C\c2ccc(CNC(=O)C(=O)Nc3ccccc3)o2)N=C1C was read as RECQ1 helicase -0.9%, APEX1 inh 2.3%, BLM inh 35.5µM*, RGS12 GoLoco inh 106.7%, TR SRC2 fluor cs -2.8% and TRb-SRC2 inh 8.9%.
`CC(C)Cn1nc(NC(=O)c2cccc(Cl)c2)c2cc3ccccc3nc21` gave BLM inh -4.9%, TR SRC2 fluor cs 1413µM*[quencher] and TRb-SRC2 inh -27.1%[53 µM].
For CCCCC1OC23CCCCC2C(C#N)(C#N)C1(C#N)C(=N)O3 (stereo unspecified) the results were RECQ1 helicase -1.6%, APEX1 inh -1.9%, BLM inh -19.4%, RGS12 GoLoco inh 28.2µM*, TR SRC2 fluor cs 3.5% and TRb-SRC2 inh 6.8%.
For O=C(O)/C=C/C(=O)Nc1ccc(OC(F)(F)Cl)cc1 the results were RECQ1 helicase inactive, APEX1 inh -0.5%, BLM inh 5.0%, RGS12 GoLoco inh 13.4%, TR SRC2 fluor cs -0.7% and TRb-SRC2 inh -6.4%.
COc1cccc2c1C(=O)c1c(O)c3c(c(O)c1C2=O)C[C@@](O)(C(=O)CO)C[C@@H]3OC1CC(N)C(O)C(C)O1 (stereo partly specified) was read as BLM inh -24.4%, RGS12 GoLoco inh -4.9%, TR SRC2 fluor cs 31.6µM*[fluorescent] and TRb-SRC2 inh 20µM*.
Screening COc1cc(/C=C/c2nc3cc(Cl)ccc3c(=O)n2-c2cccc(C(F)(F)F)c2)cc(OC)c1OC returned BLM inh -4.4%, TR SRC2 fluor cs -1.3% and TRb-SRC2 inh 5.2%.
Screening CCCCCCN1C=C/C(=C\C=C(C#N)C#N)c2ccccc21 returned RECQ1 helicase -0.9%, APEX1 inh 3.0%, BLM inh -9.0%, RGS12 GoLoco inh 240.5%, TR SRC2 fluor cs 44.7µM*[fluorescent] and TRb-SRC2 inh 39.8µM*.
COc1ccc(C(=O)Oc2c(Sc3ccc(C)cc3)c(C)nn2C(C)(C)C)c(OC)c1 was read as BLM inh -9.4%, TR SRC2 fluor cs -0.4% and TRb-SRC2 inh 0.2%.
For CC(=O)c1ccc(S(=O)(=O)Nc2cccc(-c3ccc(N4CCCC4)nn3)c2)cc1 the results were BLM inh -7.5%, TR SRC2 fluor cs -5.6% and TRb-SRC2 inh 0.4%.
CCc1ccccc1NC(=O)C1CCN(C(=O)N2CCOc3ccccc32)CC1 was read as APEX1 inh 34.8% and BLM inh 1.0%.
For Cc1ccc(CNc2cccc(N3CCCCC3)c2)cc1 the results were APEX1 inh 13.0%.
For Nc1nc(-c2ccccc2)c(N=Nc2cccc3ccccc23)s1 the results were RECQ1 helicase 35.5µM*, APEX1 inh inconclusive, BLM inh -14.6%, RGS12 GoLoco inh 4.4%, TR SRC2 fluor cs -5.6% and TRb-SRC2 inh 7.7%.

Assay outcomes deposited in PubChem by National Center for Advancing Translational Sciences (NCATS).
